Screening results (PubChem BioAssay)
Tau fibril ThT – tau fibrillization inhibition (ThT binding). P10636. AID 1460. recombinant tau K18 P301L, heparin-induced fibrillization, ThT fluorescence. hit rate 2.1% among 270,000. Potency, µM (titrated, usually from 57.4 µM), hits mostly inhibitors; also: nearly all actives have a fitted effect of over 55% in size
Target sequence (P10636 561-689 P618L limits assumed): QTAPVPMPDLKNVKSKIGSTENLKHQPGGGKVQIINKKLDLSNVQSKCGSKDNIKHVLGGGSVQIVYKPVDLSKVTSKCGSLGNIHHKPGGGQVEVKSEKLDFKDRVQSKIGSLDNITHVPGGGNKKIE
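Using a mix of unlabeled (15 uM) and Alexa 594-labeled (0.24 uM) tau K18 P301L, heparin-triggered fibrillization over 6 hr at 37 C was scored by ThT fluorescence.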
Tau fibril FP – tau fibrillization inhibition (FP); P10636; K18 P301L tau heparin fibrillization, Alexa594 FP, 6 h; Potency, µM (series often up to 57.7 µM), actives largely listed as inhibitors; hit rate 0.39% among 280,000; also: nearly all actives have a fitted effect of over 55% in size
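Quantitative HTS format: compounds meet 15 uM recombinant K18 P301L tau and Alexa 594-tau tracer in 100 mM sodium acetate pH 7; 20 uM heparin triggers fibrillization at 37 C over 6 hr; FP gives the signal.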
Tau fluor cs – counter-screen for tau fibril formation inhibitors; Potency, µM (series often up to 57.7 µM); tau K18 P301L Alexa594 fluorescence, heparin fibrillization; hit rate 0.93% among 280,000; also: nearly all actives have a fitted effect of over 55% in size
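Human tau K18 P301L (15 uM unlabeled, 0.24 uM Alexa 594-labeled) in 100 mM sodium acetate pH 7 with 20 uM heparin, 6 hr at 37 C. ThT 30 uM added, 1 hr ambient; Alexa 594 FP and total fluorescence read at 555/632 nm.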
FBPA coupling cs – coupling enzyme interference in Giardia aldolase counter-screen. hit rate 0.67% among 290,000. coupling enzyme system counterscreen, AmpLite Red fluorescence. activity change, negative = inhibition, % at 58.2 µM, hits read low. AID 2472; in the data active = activity change below about -30%
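Compounds tested against the coupling enzymes alone at 57.5 uM final; readout was AmpLite Red fluorescence (525/598 nm) after 20 min at RT.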
Of the large screens only hits and unclear results are named; the others gave an inactive call; ! = not active in a repeat; [ ] = remark or other dose. The list is not random: actives were taken first. Their share in the collection is about 2.7%. Unless noted, calls follow the shape of the dose curve; as a rule, active = well fitted curve in the direction sought with a large enough effect; inconclusive = small, poorly fitted or top-dose-only effect, or another doubt; inactive = no such curve, though single readings can be large; an effect the other way counts as inactive or inconclusive.

Fc1ccccc1Nc1nc2c(s1)CCc1ccccc1-2	FBPA coupling cs -69.5
S=C1N(c2ccccc2)C(c2ccc(Br)cc2)N2CCCN12 (stereo not drawn)	Tau fluor cs inconclusive
CCN(CC)C(=O)c1csc(Nc2ccc(C)cc2)n1	Tau fibril ThT inconclusive
COc1cccc(-c2ccc3c(N)c(C(=O)Nc4ccccc4C)sc3n2)c1	Tau fibril ThT inconclusive, Tau fluor cs 8.9µM[quencher] (no result: FBPA coupling cs)
COc1cccc(-c2ccc3c(N)c(C(=O)NC4CC4)sc3n2)c1	Tau fibril ThT inconclusive, Tau fluor cs 16µM[quencher]
C=CCC(C)(O)c1ccc(OC)cc1 (stereo not drawn)	none
CNc1cc([N+](=O)[O-])ccc1N/C=C/C(=O)c1cccs1	Tau fibril ThT 16µM, Tau fluor cs inconclusive
CN1CCc2c(sc(NC(=O)c3cc4cc([N+](=O)[O-])ccc4s3)c2C(N)=O)C1	Tau fibril ThT 2.2µM, Tau fluor cs inconclusive
COC(=O)[C@@H]1CC[C@H](C)[C@@H](c2ccc(C)cc2)N1C(=O)c1ccc(/C=N\O[C@@H]2O[C@H](COC(C)=O)[C@H](OC(C)=O)[C@H](OC(C)=O)[C@H]2OC(C)=O)cc1	none
CCN(CC)c1cc(C)c2cc(NC(=O)c3cccc(OC)c3)ccc2n1	Tau fibril ThT inconclusive, Tau fluor cs inconclusive (no result: FBPA coupling cs)
S=C(NCc1ccccc1)Nc1cccc2cnccc12	none (no result: Tau fibril ThT, Tau fibril FP, Tau fluor cs)
COc1ccc(N2C(=O)CC(Nc3ccc(N4CCOCC4)cc3)C2=O)c(OC)c1 (stereo not drawn)	Tau fibril ThT inconclusive
CCC(=O)Nc1ccc2nc3c(=O)n(C)c(=O)n(C)c3nc2c1	none (no result: FBPA coupling cs)
COC(=O)c1cc2sccc2n1Cc1nc(-c2ccc(C)cc2)oc1C	none (no result: FBPA coupling cs)
CC(=O)N1N=C(c2ccccc2)CC1c1cccs1 (stereo not drawn)	none (no result: Tau fibril ThT, Tau fibril FP, Tau fluor cs)
O=C(O)c1ccccc1N/N=C\c1ccnc2ccccc12	Tau fibril ThT 5µM
Cc1ccc(C)c(N2CCN(C(=O)CN3C(=O)COc4ccc(S(=O)(=O)N5CCOCC5)cc43)CC2)c1	none (no result: FBPA coupling cs)
CCNC(=O)Cc1ccc(NC(=O)N2CCCCc3ccccc32)cc1	none (no result: FBPA coupling cs)
O=C(O)/C=C\C(=O)Nc1ccc(N2CCN(c3ccc(Cl)cc3)CC2)cc1	Tau fibril ThT 3.5µM, Tau fibril FP inconclusive, Tau fluor cs inconclusive
COC(=O)CCC(=O)Nc1ccc(N=Nc2ccccc2)cc1	Tau fibril ThT 11µM, Tau fluor cs inconclusive
Fc1ccc2nc(Nc3nc4cc5c(cc4s3)OCO5)sc2c1	Tau fibril ThT inconclusive, Tau fibril FP inconclusive, Tau fluor cs 3.5µM[quencher]
O=C(CSc1nc(=O)[nH]c2c1CCC2)NCc1ccc(Cl)cc1	none (no result: FBPA coupling cs)
CCc1cc(=O)oc2c(C)c3c(cc12)CN(CCc1ccccc1OC)CO3	Tau fibril ThT inconclusive (no result: FBPA coupling cs)
CC(N)(Cc1ccc(O)c(O)c1)C(=O)O (stereo not drawn)	Tau fibril ThT 4µM, Tau fibril FP inconclusive, Tau fluor cs inconclusive (no result: FBPA coupling cs)
COc1ccc(NC(=O)CN2C(=O)C3(SCC(=O)N3c3cccc(OC)c3)c3ccccc32)cc1 (stereo not drawn)	Tau fluor cs inconclusive (no result: FBPA coupling cs)
O=C(O)c1ccc(-n2c(O)c(C=C3N=c4ccccc4=N3)sc2=S)cc1	Tau fibril ThT 18µM, Tau fluor cs inconclusive
COc1cc(/C=C2\CC/C(=C\c3ccc(OCCO)c(OC)c3)C2=O)ccc1OCCO	Tau fibril ThT 14µM, Tau fibril FP inconclusive
Cc1nc2c(C(=O)NCCc3ccccc3)c[nH]n2c(=O)c1Cc1ccc(F)cc1Cl	Tau fibril ThT inconclusive (no result: FBPA coupling cs)
CCC(=O)N1CCN(c2ccc(NC(=O)c3ccc(N4CCCC4)c([N+](=O)[O-])c3)cc2)CC1	Tau fibril ThT 0.63µM
CCNC(=O)Oc1ccc[nH]c1=O	Tau fibril ThT inconclusive, Tau fibril FP inconclusive, FBPA coupling cs -63
CC(=O)Nc1ccc(NC(=O)/C=C/c2ccccc2)cc1	none
Cc1ccc(O)c(NC(=O)c2noc3c2CCCCC3)c1	Tau fibril FP inconclusive, Tau fluor cs 25µM[quencher]
O=C(Nc1nnc(S(=O)(=O)N2CCOCC2)s1)c1cccc(F)c1	Tau fibril ThT inconclusive, Tau fibril FP inconclusive, Tau fluor cs inconclusive
Cc1cc(C)nc(SCC(=O)c2ccc(O)c(O)c2)n1	none (no result: Tau fibril ThT, Tau fibril FP, Tau fluor cs)
CCO/C=C1/C(=O)N(C)C(=O)c2cc(OC)ccc21	FBPA coupling cs -43
CC1=C(C(=O)O)N2C(=O)[C@@H](NC(=O)C(N)c3ccccc3)[C@H]2SC1 (stereo partly drawn)	none (no result: FBPA coupling cs)
CCCC(=O)N1CCN(c2ccc(NC(=S)NC(=O)c3cccc(C)c3)cc2)CC1	Tau fibril ThT 8.9µM, Tau fluor cs inconclusive
Cc1nc2nc(C)c(CCC(=O)NCCc3ccccc3)c(C)n2n1	none (no result: FBPA coupling cs)
O=c1nc(N/N=C/c2c[nH]c3ccccc23)cn[nH]1	none (no result: Tau fibril ThT)
O=C1Nc2ccc(I)cc2/C1=C/c1cc(Br)c(O)c(Br)c1	Tau fibril ThT 4µM, Tau fibril FP inconclusive, Tau fluor cs 14µM![quencher]
CCOC(=O)c1sc2nc3c(SCCC#N)cc(C(=O)c4cc(F)ccc4O)cn3c(=O)c2c1C	Tau fibril ThT inconclusive, Tau fluor cs inconclusive
O=S(=O)(c1ccccc1)N1CCC2(CCN(Cc3ccccc3)CC2)CC1	none (no result: Tau fibril ThT, Tau fibril FP, Tau fluor cs)
FC(F)(F)c1ccccc1NC(=S)Nc1cccc2cnccc12	Tau fibril ThT 22µM, Tau fibril FP inconclusive
CCCCCCNC(=O)Nc1ccc(S(=O)(=O)Nc2ccc(CCNC[C@H](O)COc3ccc(O)cc3)cc2)cc1	Tau fibril ThT inconclusive, Tau fibril FP inconclusive, Tau fluor cs 13µM[quencher]
CC(=O)Nc1ccc(C2=NN(c3ccccc3)C(c3cccs3)C2)cc1 (stereo not drawn)	Tau fibril FP inconclusive, Tau fluor cs 8.9µM[quencher]
CCOc1ccc(C(=O)Nc2ccc3c(c2)CCCN3S(=O)(=O)c2ccc(C)cc2)cc1	none (no result: FBPA coupling cs)
CCCN1C(=O)/C(=C/c2c(N3CCNC(=O)C3CC(=O)OC)nc3c(C)cccn3c2=O)SC1=S (stereo not drawn)	Tau fibril ThT 5.6µM
O=c1c(O)c(-c2ccccc2O)oc2cc(O)cc(O)c12	none (no result: Tau fibril ThT, Tau fibril FP, Tau fluor cs)
COc1ccc(/C=N/N2CCN(C)CC2)cc1O	none
CC(C)(C)c1nnc(NC(=O)c2ccc(Cl)nc2)s1	FBPA coupling cs -36
Cc1ccc(CNC(=O)c2ccc3nc(SCc4ccc(F)cc4)[nH]c3c2)cc1	Tau fibril FP 22µM, Tau fluor cs inconclusive (no result: FBPA coupling cs)
COc1ccc(NC(=O)CSc2nnc(N)s2)cc1	none
O=C(COc1ccccc1)Nc1cccc(-c2nc3cc4ccccc4cc3[nH]2)c1	Tau fibril ThT inconclusive, Tau fibril FP inconclusive, Tau fluor cs 16µM[quencher]
Cc1cc(C)n(C(=O)/C(C#N)=N/Nc2cc(Cl)cc(Cl)c2)n1	Tau fibril ThT inconclusive, Tau fluor cs inconclusive
O=C(N/N=C/c1cccnc1)c1ccccc1OCc1ccc(Br)cc1	FBPA coupling cs -38
Cc1cccc(Nc2nnc(SCC(=O)Nc3cccc(S(=O)(=O)N4CCCCC4)c3)s2)c1	Tau fluor cs 13µM[quencher]
CCOc1ccc(C(=O)C2CCN(C(=O)c3ccccc3C(=O)O)CC2)cc1	none
Cc1ccc(/C=C/C(=O)Nn2cnnc2)cc1	Tau fibril ThT 14µM, Tau fibril FP inconclusive
